This note sets out measurements from PubChem BioAssay (Tox21).

SMILES strings stand for the structures. Several values for one entry are separate records, joined by “and”; a condition that tells them apart may be missing. Identical values can stand only once. Values without a mark were called inactive. Inconclusive results are not listed. Activity calls are given as the source filed them. Unless noted, calls follow the shape of the dose curve; as a rule, active = well fitted curve in the direction sought with a large enough effect in the repeat runs; inconclusive = weak or mixed curves; inactive = no such curve, though single readings can be large; an effect the other way counts as inactive or inconclusive.

A short description of test [1]: qHTS assay for small molecules that induce genotoxicity in human embryonic kidney cells expressing luciferase-tagged ATAD5 (AID 651632). Also: % is scaled to controls: 0 for no effect and ±100 for the full control effect; nearly all actives have a fitted effect of over 15% in size. In a few lines: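 Concentration-response screen for ATAD5 upregulation in HEK293T luciferase reporter cells; 16 hr treatment at 37C, then luminescence after 30 min with Amplite at room temperature.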
Test [2] in a line: qHTS assay for small molecule agonists of the p53 signaling pathway - cell viability (AID 651633; calls by dose curve; also: nearly all actives have a fitted effect of over 30% in size; also: potency is read from the fitted curve at half-maximal effect). In a few lines: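 p53RE-bla cells, seeded at 4,000 per well and rested 5 h at 37 C/5% CO2, received compounds in DMSO for 16 h at 37 C. CellTiter-Glo was then added, and luminescence was read after 30 min at room temperature to gauge cytotoxicity.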
Test [3] is described as follows: qHTS assay for small molecules that induce genotoxicity in human embryonic kidney cells expressing luciferase-tagged ATAD5 - cell viability (AID 651634; calls by dose curve; also: nearly all actives have a fitted effect of over 25% in size; also: potency is read from the fitted curve at half-maximal effect). The essentials:
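15.5 hr compound or vehicle exposure of HEK293T cells expressing luciferase-tagged ATAD5 at 37C; live-cell protease activity is read by fluorescence after 30 min of CellTiter-Fluor.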

Test [4] is described as follows: qHTS assay for small molecule disruptors of the mitochondrial membrane potential - cell viability (AID 720634; calls by dose curve; also: nearly all actives have a fitted effect of over 20% in size; also: potency is read from the fitted curve at half-maximal effect). The essentials: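 In this qHTS format, HepG2 cells plated overnight were pinned with compound, incubated 1 hr, and assayed for ATP luminescence with CellTiter-Glo after m-MPI dye addition.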
The nature of test [5]: qHTS assay for small molecule disruptors of the mitochondrial membrane potential (AID 720635). Also: potency is read from the fitted curve at half-maximal effect. The essentials: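 HepG2 cells (2,000/well) attached overnight at 37C, then took compound for 1 hr at 37C, 5% CO2. Mito-MPS dye was added for 30 min; fluorescence was read at 490/535 nm (monomers) and 540/590 nm (aggregates).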
A short description of test [6]: qHTS assay to test for compound auto fluorescence at 590 nm (red) in HepG2 cells (AID 720674). Also: % is scaled to controls: 0 for no effect and ±100 for the full control effect. In a few lines: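 Intrinsic compound fluorescence in the red window (Ex/Em 540/590 nm) is measured in attached HepG2 cells exposed for 1 hr, DMSO vehicle as baseline, benchmarked to Rose Bengal sodium.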
A short description of test [7]: qHTS assay to test for compound auto fluorescence at 460 nm (blue) in HEK293 cells (AID 720678). Also: % is scaled to controls: 0 for no effect and ±100 for the full control effect. In a few lines: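 Blue-channel (Ex/Em 405/460 nm) intensity measured in HEK293 cultures after overnight compound exposure at 37C; signal expressed relative to triamterene. Cells plated 2,000 per well in 10% dialyzed FBS medium and allowed 4-5 hr to attach.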
Test [8] is described as follows: qHTS assay to test for compound auto fluorescence at 590 nm (red) in HEK293 cells (AID 720679). Also: % is scaled to controls: 0 for no effect and ±100 for the full control effect. The essentials: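 Red-channel autofluorescence (Ex/Em 540/590 nm; Rose Bengal sodium reference) was measured after overnight 37C, 5% CO2 exposure of attached HEK293 cells, 2,000 per well in medium with 10% dialyzed FBS.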
A short description of test [9]: qHTS assay to test for compound auto fluorescence at 535 nm (green) in HEK293 cells (AID 720680). Also: % is scaled to controls: 0 for no effect and ±100 for the full control effect.
A short description of test [10]: qHTS assay to test for compound auto fluorescence at 460 nm (blue) in HEK293 cell free culture (AID 720681). Also: % is scaled to controls: 0 for no effect and ±100 for the full control effect. The essentials: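 Test compounds were pinned into cell-free culture medium (DMEM with 10% FBS) and fluorescence was read directly at Ex/Em 405/460 nm. Signals were expressed as fluorescence equivalents of triamterene, with DMSO vehicle as control.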
Test [11] in a line: qHTS assay to test for compound auto fluorescence at 535 nm (green) in HEK293 cell free culture (AID 720682). Also: % is scaled to controls: 0 for no effect and ±100 for the full control effect. In a few lines:
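Cell-free medium (DMEM, 10% FBS) receives compound or DMSO by pintool. Plate read directly at Ex 485/Em 535 nm. Signal converted to fluorescein equivalency.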

Test [12] is described as follows: qHTS assay to test for compound auto fluorescence at 590 nm (red) in HEK293 cell free culture (AID 720683). Also: % is scaled to controls: 0 for no effect and ±100 for the full control effect. In a few lines:
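Tox21 10K library compounds were pinned into cell-free DMEM with 10% FBS and fluorescence was read at excitation 540 nm. Activity is expressed as Rose Bengal sodium equivalency.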

The nature of test [13]: qHTS assay to test for compound auto fluorescence at 590 nm (red) in HepG2 cell free culture (AID 720684). Also: % is scaled to controls: 0 for no effect and ±100 for the full control effect. In a few lines:
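Ex 540 / Em 590 nm read of compound in cell-free MEM (10% FBS). Rose Bengal sodium reference.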

A short description of test [14]: qHTS assay to test for compound auto fluorescence at 460 nm (blue) in HepG2 cell free culture (AID 720685). Also: % is scaled to controls: 0 for no effect and ±100 for the full control effect. The essentials:
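Cell-free plates of MEM plus 10% FBS received 23 nL compound or DMSO vehicle; blue-channel (405/460 nm) intensity scored against triamterene as reference fluorophore.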

A short description of test [15]: qHTS assay to test for compound auto fluorescence at 535 nm (green) in HepG2 cell free culture (AID 720686). Also: % is scaled to controls: 0 for no effect and ±100 for the full control effect.
A short description of test [16]: qHTS assay to test for compound auto fluorescence at 460 nm (blue) in HepG2 cells (AID 720687). Also: % is scaled to controls: 0 for no effect and ±100 for the full control effect. The essentials: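 Cells (2,000/well in MEM with 10% FBS) attached overnight at 37 C, then were exposed to compound or DMSO for 1 hr at 37 C, 5% CO2. Fluorescence read at Ex/Em 405/460 nm, expressed as triamterene-equivalent signal.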
Test [17] can be described thus: qHTS assay to test for compound auto fluorescence at 535 nm (green) in HepG2 cells (AID 720675). Also: % is scaled to controls: 0 for no effect and ±100 for the full control effect.
Test [18] has as its target Glucocorticoid receptor (Homo sapiens) (UniProt P04150). Briefly: qHTS assay to identify small molecule antagonists of the glucocorticoid receptor (GR) signaling pathway (AID 720692; active = well fitted inhibition curve with a large enough effect in the signal ratio in the repeat runs, not every such curve was filed as active; the % refers to the signal ratio; also: % is scaled to controls: 0 for no effect and ±100 for the full control effect). The essentials: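 Tox21 10K library screened in concentration-response for blockade of dexamethasone (5 nM final)-induced GRE-bla reporter activity in HeLa cells; 18 h treatment, fluorescence read.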

The target is the same in test [19]. The experiment in a line: qHTS assay to identify small molecule agonists of the glucocorticoid receptor (GR) signaling pathway (AID 720691; active = well fitted activation curve with a large enough effect in the signal ratio in the repeat runs, not every such curve was filed as active; the % refers to the signal ratio; also: % is scaled to controls: 0 for no effect and ±100 for the full control effect). The settings on record: GR-bla HeLa, beta-lactamase reporter ratio, 18 h; activation: at 62.4 µM (top of the series). In a few lines:
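Measures GR pathway activation through a GRE-beta-lactamase reporter stably integrated in HeLa cells, with 18 h compound treatment at 37 C and fluorescence detection using a FRET substrate.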

Chain of Glucocorticoid receptor (Homo sapiens) (P04150 whole entry, looked up): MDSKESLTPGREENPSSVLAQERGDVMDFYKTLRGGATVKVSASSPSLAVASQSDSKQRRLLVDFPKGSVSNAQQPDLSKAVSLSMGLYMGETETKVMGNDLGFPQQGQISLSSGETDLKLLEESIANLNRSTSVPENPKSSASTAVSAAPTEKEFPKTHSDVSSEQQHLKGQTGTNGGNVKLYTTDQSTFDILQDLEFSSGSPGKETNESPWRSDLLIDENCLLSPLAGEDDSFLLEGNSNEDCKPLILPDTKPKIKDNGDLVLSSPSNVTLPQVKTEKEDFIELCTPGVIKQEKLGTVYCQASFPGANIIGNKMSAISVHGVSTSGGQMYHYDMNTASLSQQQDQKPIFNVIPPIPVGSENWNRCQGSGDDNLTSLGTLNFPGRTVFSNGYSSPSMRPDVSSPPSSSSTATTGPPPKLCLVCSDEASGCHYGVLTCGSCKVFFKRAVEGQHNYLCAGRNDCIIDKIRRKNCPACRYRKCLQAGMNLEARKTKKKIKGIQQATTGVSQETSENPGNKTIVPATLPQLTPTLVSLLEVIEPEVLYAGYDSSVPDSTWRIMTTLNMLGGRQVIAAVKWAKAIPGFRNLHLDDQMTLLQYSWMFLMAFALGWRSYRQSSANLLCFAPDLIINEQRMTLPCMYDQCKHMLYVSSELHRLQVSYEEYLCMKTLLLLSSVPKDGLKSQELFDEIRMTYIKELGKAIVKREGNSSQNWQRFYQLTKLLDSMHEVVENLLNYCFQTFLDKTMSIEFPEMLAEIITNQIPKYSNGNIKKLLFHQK

`c1ccc(Nc2cccc3ccccc23)cc1`: the Potency result in test [1], in test [2], in [3], in test [6], in [7] and in [8] was “inactive” in each case. In addition, the Potency result in test [9], in test [10], in test [11], in [12], in [13] and in test [14] was “inactive” throughout. In addition, the Potency result in test [15] and in test [16] was “inactive” each time. Further, the Potency in test [4] is 54.5 µM (active); in test [5], 43.8 µM (active) and 43.3 µM (active).
Take `CNC(=S)NN`: the Potency entry in test [1], in test [2], in test [3], in test [4], in [6] and in test [17] was “inactive” each time. Moreover, the Potency entry in test [7], in [8], in test [9], in test [10], in [11] and in [12] was “inactive” throughout. Moreover, the Potency result in test [13], in [14], in [15], in test [16] and in test [18] was “inactive” throughout.
Turning to `CC(CN(C)C)CN1c2ccccc2CCc2ccccc21` (centres undefined), the Potency entry in [1], in test [2], in [3] and in [4] was “inactive” each time. Further, the fluorescence, relative to Rose Bengal in test [6] was 0.485% [at 18.6 µM]. The fluorescence, % of triamterene in test [7] is -0.0464% [at 18.6 µM]. The fluorescence, % of fluorescent control in [8] was -0.076% [at 18.6 µM]; in test [10] it was 0.133% [at 18.6 µM]; in test [12], 0.264% [at 18.6 µM]; in test [14] it was 0.118% [at 18.6 µM]; in [16] it was -0.0977% [at 18.6 µM]. The fluorescence, % of fluorescein in test [9] is 0.0583% [at 18.6 µM]. In addition, the activity change in test [11] was -0.0046% [at 18.6 µM, stronger effect = higher value]. Also, the fluorescence, % of Rose Bengal in test [13] was 0.0079% [at 18.6 µM]. The fluorescence, % of fluorescein control in test [15] was -0.0071% [at 18.6 µM].
`CCN(CC)CCCN(c1ccccc1)C1Cc2ccccc2C1`: the Potency entry in test [1], in test [6], in test [7], in [8], in [9] and in [10] was “inactive” each time. Also, the Potency entry in test [11], in [12], in test [13], in test [15] and in test [16] was “inactive” in each case. The Potency in test [2] is 13.3 µM (active); in test [3], 23.7 µM (active); in test [4] it was 29.8 µM (active).
Take `C=C(C)C(=O)OCCC[Si](Cl)(Cl)Cl`: the Potency result in test [1], in [2], in test [3], in test [6], in test [7] and in test [8] was “inactive” in each case. For the same molecule, the Potency result in [10], in test [11], in [12], in [13], in [15] and in test [16] was “inactive” each time. The Potency entry in test [19] is “inactive”. Moreover, the Potency in test [5] is 61.7 µM (active).
With `CC(C)(C)CC(C)(C)c1ccccc1O`, the Potency entry in test [1], in test [6], in test [17], in test [7], in test [8] and in [10] was “inactive” throughout. The Potency result in test [11], in [13], in test [14], in test [15] and in test [16] was “inactive” each time. Moreover, the Potency in [2] is 43.5 µM (active); in test [4] it was 27.4 µM (active); in [5], 2.18 µM (active).
As to `C/C=C/C=N/NC(=O)c1ccncc1`, the Potency entry in test [1], in test [2], in test [3], in [4], in test [6] and in [7] was “inactive” throughout. For the same molecule, the Potency result in [8], in [9], in test [10], in test [11], in test [13] and in test [14] was “inactive” in each case. Besides, the Potency result in test [15], in [16] and in test [18] was “inactive” each time.
As for `C[C@@H]1CC[C@H]2C(C)(C)[C@H]3C[C@@]12CC[C@@]3(C)O`, the Potency result in [1], in test [2], in [3], in test [6], in [17] and in [7] was “inactive” each time. Further, the Potency entry in test [8], in [10], in [11], in [12], in test [13] and in test [14] was “inactive” throughout. For the same molecule, the Potency result in test [15] and in test [16] was “inactive” each time.
